This is part of a sample that, as a whole, favours compounds with a hit. Of some 79,000 tested, about 15% had one in any assay. Active and inactive are the calls of the source. Rule as the data show it: active = growth inhibition above about 70%; inactive = the rest.
Assays:
[1] = NCI Yeast Anticancer Drug Screen. Data for the rad52 strain (AID 147);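 also: 0% = growth of vehicle-treated control cultures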; conditions: S. cerevisiae rad52 mutant growth inhibition, active compounds read high
Summary of the method: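 DNA repair-defective yeast; compound exposure; growth scored against vehicle controls.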

[2] = NCI Yeast Anticancer Drug Screen. Data for the wt1 strain (AID 149);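 also: 0% = growth of vehicle-treated wt1 cultures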; conditions: S. cerevisiae wt1 strain (SPY 50644) growth inhibition, active compounds read high
Summary of the method: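 Each compound is tested on wt1 yeast and the loss of growth versus vehicle gives the inhibition value.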

[3] = NCI Yeast Anticancer Drug Screen. Data for the rad50EPP+ strain (AID 151);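 also: 0% = growth of vehicle-treated control cultures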; conditions: S. cerevisiae rad50 mutant strain, active compounds read high
Summary of the method: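 rad50EPP+ yeast treated with test compounds. Readout: growth vs vehicle control.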

[4] = NCI Yeast Anticancer Drug Screen. Data for the mgt1 strain (AID 153); conditions: S. cerevisiae mgt1 mutant growth inhibition, active compounds read high
Summary of the method: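 Growth inhibition relative to vehicle controls was scored for the mgt1 yeast strain after compound exposure.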

[5] = NCI Yeast Anticancer Drug Screen. Data for the rad50 strain (AID 155);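 also: 0% = growth of vehicle-only cultures of the same strain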; conditions: S. cerevisiae rad50 strain growth inhibition, active compounds read high
Summary of the method: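 Vehicle-treated cultures provide the reference for the growth inhibition reported for compound-exposed, repair-deficient yeast.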

[6] = NCI Yeast Anticancer Drug Screen. Data for the mec2-1 strain (AID 157); conditions: S. cerevisiae mec2-1 strain, active compounds read high
Summary of the method: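 Growth inhibition is read against vehicle-treated controls after compound exposure of the mec2-1 yeast strain, which is defective in DNA damage repair or cell cycle control.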

[7] = NCI Yeast Anticancer Drug Screen. Data for the rad14 strain (AID 159);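 also: 0% = growth of vehicle-treated control cultures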; conditions: S. cerevisiae rad14 strain growth inhibition, active compounds read high
Summary of the method: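 Inhibition of growth is reported for a repair-deficient yeast mutant following compound treatment, calculated relative to cultures that received vehicle.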

[8] = NCI Yeast Anticancer Drug Screen. Data for the sgs1 mgt1 strain (AID 161);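 also: 0% = growth of cultures given vehicle only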; conditions: S. cerevisiae sgs1 mgt1 strain, active compounds read high
Summary of the method: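 Compounds are added to genetically altered yeast, and growth is compared with cultures given vehicle alone to give percent inhibition.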

[9] = NCI Yeast Anticancer Drug Screen. Data for the CLN2oe strain (AID 163);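 also: 0% = growth of vehicle-only control cultures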; conditions: S. cerevisiae CLN2oe strain, active compounds read high
Summary of the method: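 Compound-treated yeast; growth vs vehicle ctrl = % inhibition. Genetically altered strain (cell-cycle control).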

[10] = NCI Yeast Anticancer Drug Screen. Data for the cln2 rad14 strain (AID 165);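 also: 0% = growth equal to vehicle treated cultures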; conditions: S. cerevisiae cln2 rad14 strain, active compounds read high
Summary of the method: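 Growth inhibition, relative to vehicle-treated controls, is the read-out. The test organism is a yeast strain with defined genetic alterations, cln2 rad14.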

[11] = NCI Yeast Anticancer Drug Screen. Data for the bub3 strain (AID 167); conditions: S. cerevisiae bub3 mutant strain, active compounds read high
Summary of the method: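 Mutant yeast screening strain plus compound; vehicle-treated cultures serve as the 0% inhibition reference.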

[12] = NCI Yeast Anticancer Drug Screen. Data for the wt2 strain (AID 169); conditions: S. cerevisiae wt2 strain growth inhibition, active compounds read high
Summary of the method: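 Compound exposure of yeast; growth compared with vehicle controls; inhibition reported.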

[13] = NCI Yeast Anticancer Drug Screen. Data for the mlh1 strain (AID 171);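 also: 0% = growth of vehicle-treated control cultures of the same strain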; conditions: S. cerevisiae mlh1 strain growth inhibition, active compounds read high
Summary of the method: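 Compounds are applied to a genetically altered yeast strain, and its growth is compared with that of vehicle-treated cultures to give percent inhibition.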

[14] = NCI Yeast Anticancer Drug Screen. Data for the sgs1 strain (AID 173);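 also: 0% = growth of vehicle-only control cultures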; conditions: S. cerevisiae sgs1 mutant, active compounds read high
Summary of the method: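 Compounds applied to genetically altered yeast; growth compared with vehicle-treated cultures to give % inhibition.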

[15] = NCI Yeast Anticancer Drug Screen. Data for the mlh1 rad18 strain (AID 175); conditions: S. cerevisiae mlh1 rad18 strain growth inhibition, active compounds read high
Summary of the method: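 Cells of a genetically altered yeast strain, deficient in DNA damage repair, were treated with compound. Their growth was then compared with that of vehicle-treated cultures to give inhibition.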

[16] = NCI Yeast Anticancer Drug Screen. Data for the rad18 strain (AID 177); conditions: S. cerevisiae rad18 mutant growth inhibition, active compounds read high
Summary of the method: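 Compounds are applied to a repair-deficient yeast strain, and growth is compared with that of vehicle-treated cultures to give percent inhibition.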

[17] = at 5.0 µM (retest, dose inferred, filed as 0.5)
[18] = at 50.0 µM (retest, dose inferred, filed as 5.0)

Measured: growth inhibition

COC(=O)NC1C(C)OC(OC2C/C=C(/C)C3C=CC4C(OC5CC(OC6CC(O)C(OC7CC(O)C(OC)C(C)O7)C(C)O6)C(O)C(C)O5)C(C)CC(C)C4C3(C)/C(O)=C3\C(=O)OC4(CC(C)C(CO)=CC4/C=C\2C)C3=O)CC1(C)[N+](=O)[O-] (stereo unspecified)
inactive: [1]; at 1.2 µM 15% | [1]; at 3.7 µM 40% | [1]; at 11.0 µM 41% | [1]; at 33.0 µM 38% | [1]; at 100.0 µM 21% | [2]; at 1.2 µM 10% | [2]; at 3.7 µM 22% | [2]; at 11.0 µM 20% | [2]; at 33.0 µM 22% | [2]; at 100.0 µM 10% | [3]; at 1.2 µM 10% | [3]; at 3.7 µM 8% | [3]; at 11.0 µM 11% | [3]; at 33.0 µM 5% | [3]; at 100.0 µM 11% | [4]; at 1.2 µM -7% | [4]; at 3.7 µM 2% | [4]; at 11.0 µM -1% | [4]; at 33.0 µM 8% | [4]; at 100.0 µM 7% | [5]; at 1.2 µM 5% | [5]; at 3.7 µM 16% | [5]; [17] 23% | [5]; at 11.0 µM 22% | [5]; at 33.0 µM 21% | [5]; [18] 40% | [5]; at 50.0 µM 5.7% | [5]; at 100.0 µM 16% | [6]; at 1.2 µM 2% | [6]; at 3.7 µM -5% | [6]; [17] 9% | [6]; at 11.0 µM -4% | [6]; at 33.0 µM 5% | [6]; [18] 34% | [6]; at 50.0 µM -7.4% | [6]; at 100.0 µM -3% | [7]; at 1.2 µM 13% | [7]; at 3.7 µM 19% | [7]; at 11.0 µM 14% | [7]; at 33.0 µM 16% | [7]; at 100.0 µM 13% | [8]; [17] 13% | [8]; [18] 27% | [8]; at 50.0 µM 9.1% | [9]; at 1.2 µM 27% | [9]; at 3.7 µM 15% | [9]; at 11.0 µM 20% | [9]; at 33.0 µM 18% | [9]; at 100.0 µM 28% | [10]; [17] 44% | [10]; [18] 33% | [10]; at 50.0 µM 14.8% | [11]; at 1.2 µM 22% | [11]; at 3.7 µM 19% | [11]; [17] 34% | [11]; at 11.0 µM 13% | [11]; at 33.0 µM 9% | [11]; [18] 26% | [11]; at 50.0 µM 10.7% | [11]; at 100.0 µM 9% | [12]; at 1.2 µM -42% | [12]; at 3.7 µM -37% | [12]; at 11.0 µM -47% | [12]; at 33.0 µM -30% | [12]; at 100.0 µM -21% | [13]; at 1.2 µM -4% | [13]; at 3.7 µM 5% | [13]; at 11.0 µM 3% | [13]; at 33.0 µM 3% | [13]; at 100.0 µM -2% | [14]; at 1.2 µM 0% | [14]; at 3.7 µM -8% | [14]; at 11.0 µM -15% | [14]; at 33.0 µM -13% | [14]; at 100.0 µM -10% | [15]; [17] 27% | [15]; [18] 65% | [15]; at 50.0 µM 10.6% | [16]; at 1.2 µM 1% | [16]; at 3.7 µM 17% | [16]; at 11.0 µM 14% | [16]; at 33.0 µM 14% | [16]; at 100.0 µM 13%

O/N=C\c1c(O)ccc2ccccc12
inactive: [1]; at 1.2 µM -4% | [1]; at 3.7 µM 0% | [1]; at 11.0 µM 7% | [1]; at 33.0 µM 31% | [2]; at 1.2 µM -2% | [2]; at 3.7 µM -5% | [2]; at 11.0 µM 0% | [2]; at 33.0 µM 5% | [2]; at 100.0 µM 22% | [3]; at 1.2 µM 2% | [3]; at 3.7 µM 10% | [3]; at 11.0 µM 19% | [3]; at 33.0 µM 54% | [4]; at 1.2 µM -4% | [4]; at 3.7 µM 1% | [4]; at 11.0 µM 1% | [4]; at 33.0 µM 7% | [4]; at 100.0 µM 52% | [5]; at 1.2 µM 1% | [5]; at 3.7 µM 3% | [5]; [17] -11% | [5]; at 11.0 µM 10% | [5]; at 33.0 µM 42% | [5]; at 50.0 µM 63% | [6]; at 1.2 µM -1% | [6]; at 3.7 µM 0% | [6]; [17] -2% | [6]; at 11.0 µM 2% | [6]; at 33.0 µM 12% | [6]; [18] 20% | [6]; at 50.0 µM 47.4% | [6]; at 100.0 µM 33% | [7]; at 1.2 µM -1% | [7]; at 3.7 µM 0% | [7]; at 11.0 µM 7% | [7]; at 33.0 µM 39% | [8]; [17] -6% | [9]; at 1.2 µM -6% | [9]; at 3.7 µM -6% | [9]; at 11.0 µM -5% | [9]; at 33.0 µM 3% | [9]; at 100.0 µM 28% | [10]; [17] -4% | [10]; [18] 21% | [10]; at 50.0 µM 10.3% | [11]; at 1.2 µM -4% | [11]; at 3.7 µM 0% | [11]; [17] 19% | [11]; at 11.0 µM 2% | [11]; at 33.0 µM 11% | [11]; at 100.0 µM 27% | [12]; at 1.2 µM -4% | [12]; at 3.7 µM -2% | [12]; at 11.0 µM -7% | [12]; at 33.0 µM 1% | [12]; at 100.0 µM 55% | [13]; at 1.2 µM -3% | [13]; at 3.7 µM -1% | [13]; at 11.0 µM 4% | [13]; at 33.0 µM 22% | [13]; at 100.0 µM 65% | [14]; at 1.2 µM 10% | [14]; at 3.7 µM 30% | [14]; at 11.0 µM -5% | [14]; at 33.0 µM 41% | [15]; [17] 3% | [16]; at 1.2 µM -3% | [16]; at 3.7 µM 0% | [16]; at 11.0 µM 6% | [16]; at 33.0 µM 30% | [16]; at 100.0 µM 69%
active: [1]; at 100.0 µM 72% | [3]; at 100.0 µM 74% | [5]; [18] 74% | [5]; at 100.0 µM 71% | [7]; at 100.0 µM 75% | [8]; [18] 74% | [8]; at 50.0 µM 78.8% | [11]; [18] 88% | [11]; at 50.0 µM 75% | [14]; at 100.0 µM 80% | [15]; [18] 89% | [15]; at 50.0 µM 73.2%
